Hit rate of the full screen: of about 360,000 compounds, about 10,000 (2.8%) were called active. Roughly 4% stayed inconclusive and do not appear here. Only a selection was taken, and actives are over-represented in it overall. Values without a mark were called inactive. Calls come from the whole dose curve; as a rule, active = well fitted inhibition curve with a large enough effect; inconclusive = small, poorly fitted or top-dose-only effect; inactive = flat fitted curve, though single readings scatter.
target: Serine/threonine-protein kinase PLK1 (Homo sapiens) (UniProt P53350); experiment: qHTS for Inhibitors of PLK1-PDB (polo-like kinase 1 - polo-box domain): Primary Screen; conditions: Plk1 PBD binding of FITC phosphopeptide, fluorescence polarization; note: nearly all actives have a fitted effect of over 65% in size; for max response, negative = inhibition: series mostly up to about 57 µM
Excerpt: The polo-like kinase 1 (Plk1) is a member of a conserved subfamily of serine / threonine protein kinases that plays a pivotal roles in cell proliferation. It has a C-terminal non-catalytic region called the polo-box domain (PBD) that plays a crucial role in the subcellular localization of the Plk1. […] Furthermore, depletion of the overexpressed Plk1 by RNAi efficiently induces apoptotic cell death in cancer and reduces tumor growth in mouse xenograft models. Thus, targeting Plk1 is an appealing strategy for anti-cancer therapy. Therefore, this project aimed to screen the Molecular Libraries Small Molecule Repository (MLSMR) using a novel approach to find inhibitors that target the Plk1 PBD instead of the conventional N-terminal catalytic domain. This project employed a fluorescence polarization (FP) assay using a FITC-conjugated phospho-9-mer (p-9-mer) peptide and purified human Plk1 PBD protein. The identified small molecule inhibitors of Plk1 PBD can then further be developed into useful tools for biomedical and clinical research that complements or replaces current relevant disease therapy. NIH Chemical Genomics Center [NCGC] NIH Molecular Libraries Probe Centers Network [MLPCN] MLPCN Grant: MH100728 Assay Submitter (PI): Kyung Lee, NCI
Four microliter of 25 nM FITC-p-9-mer + 60 nM Plk1 PBD in buffer solution (final concentrations 25 nM and 60 nM respectively) or 4 uL of 25 nM FITC-p-9-mer (final concentration 25 nM) in buffer will be dispensed into a 1,536 Greiner medium-binding black solid plate. Small molecules at final concentrations of 18 nM to 57 uM and positive control phospho-9-mer (sequence: Ac-PPLHSpTAI-NH2) at final concentrations 26 nM to 57 uM and phospho-13-mer (sequence: Ac-[…]pTAI-NH2) at final concentrations of 1 nM to 2.3 uM will be pin-transferred (23 nL) to the plate via a Kalypsys pin-tool robotics equipped with a 1,536-pin array. The reaction plate will be centrifuged for 1 min at 1000 rpm and incubated at room temperature for 10 min. The FITC fluorescence signals will be read using the PerkinElmer ViewLux plate reader at 480 / 20 nm excitation and 540 / 20 nm S and P polarization emission wavelengths. Reagent bottles will be kept submerged into 4 °C recirculating chiller bath and all liquid lines will be covered with aluminum foil to minimize degradation. Library plates will be screened starting from the lowest to the highest concentrations to minimize compound carryover. Vehicle only plates, with DMSO being pin-transferred instead of compound solutions, will be included regularly throughout the screen to record any systematic shifts in assay signal.
% is set by controls: 0 for no effect and ±100 for the full control effect; potency is the fitted concentration of half-maximal effect.

Sequence of Serine/threonine-protein kinase PLK1 (Homo sapiens) (P53350 whole entry, looked up, the tested form may be a part): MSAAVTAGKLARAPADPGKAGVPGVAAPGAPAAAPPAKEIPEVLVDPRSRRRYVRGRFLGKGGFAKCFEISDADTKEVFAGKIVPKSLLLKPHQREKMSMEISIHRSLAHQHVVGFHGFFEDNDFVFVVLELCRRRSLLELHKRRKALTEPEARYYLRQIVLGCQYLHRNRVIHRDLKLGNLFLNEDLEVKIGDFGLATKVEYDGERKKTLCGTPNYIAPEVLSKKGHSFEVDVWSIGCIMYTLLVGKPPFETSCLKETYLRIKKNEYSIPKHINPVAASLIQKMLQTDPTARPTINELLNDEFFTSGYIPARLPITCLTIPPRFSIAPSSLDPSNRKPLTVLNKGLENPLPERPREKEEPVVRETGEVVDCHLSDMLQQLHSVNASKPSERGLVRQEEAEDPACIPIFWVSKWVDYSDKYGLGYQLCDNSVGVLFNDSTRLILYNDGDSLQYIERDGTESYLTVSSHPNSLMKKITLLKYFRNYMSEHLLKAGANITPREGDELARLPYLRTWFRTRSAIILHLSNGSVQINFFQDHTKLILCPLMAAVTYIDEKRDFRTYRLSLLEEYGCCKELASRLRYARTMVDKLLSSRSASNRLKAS

Q: Which max response, negative = inhibition does the source give for O=C1NC[C@H](CCCCN2C[C@H](Cc3ccccc3)N(Cc3ccccc3)C(=O)C2=O)N(CCc2ccc(O)cc2)C1=O here?
A: Its max response, negative = inhibition is 3.35%.

Q: How did the max response, negative = inhibition turn out when CCCNC(=O)C1(C)CCN(C(=O)c2ccccc2OC(F)(F)F)C1 (centres undefined) was run?
A: Its max response, negative = inhibition is 1.6%.

Q: Which Potency does the source give for Cc1ccc(C(=O)N2CCCC2)c(F)c1F here?
A: Its Potency is 21.2 µM (active).

Q: How did the max response, negative = inhibition turn out when Cc1cnc(C(=O)N2CCCC(C(=O)c3ccc(C(F)(F)F)cc3)C2)cn1 (centres undefined) was run?
A: The max response, negative = inhibition was 6.24%.

Q: How did the max response, negative = inhibition turn out when O=C(c1ccc(Cl)c(S(=O)(=O)N2CCCCC2)c1)N1CCCCCC1 was run?
A: The max response, negative = inhibition was -9.42%.

Q: How did the Potency turn out when O=[N+]([O-])c1cc(S(=O)(=O)Nc2cccc(Cl)c2)ccc1N=Nc1c(O)[nH]c2ccccc12 was run?
A: Its Potency is 84.4 µM (active).

Q: How did the max response, negative = inhibition turn out when CC(C)OC(=O)c1cc(NC(=O)C2C3CCC(O3)C2C(=O)O)cc(C(=O)OC(C)C)c1 (centres undefined) was run?
A: Its max response, negative = inhibition is -3.95%.

Q: For CN1OC[C@@H]2CN(S(=O)(=O)c3cccc4ccccc34)[C@H](c3ccc(N4CCCCC4)cc3)C[C@@H]21, which max response, negative = inhibition is on record?
A: The max response, negative = inhibition was -17.2%.

Q: CS(=O)(=O)C1=NN2C(=N)/C(=C\c3ccc(OCCOc4ccccc4)cc3)C(=O)N=C2S1 was tested. Which Potency did it give?
A: Its Potency is 26.7 µM (active).

Q: Cc1ccc2cccc([N+](=O)[O-])c2n1 was tested. Which max response, negative = inhibition did it give?
A: Its max response, negative = inhibition is 2.99%.

Q: Which max response, negative = inhibition does the source give for CC1(C(=O)NCc2cccc3ccccc23)CCN1Cc1ccc(-c2ccccc2)o1 (centres undefined) here?
A: Its max response, negative = inhibition is -8.62%.

Q: Cn1nc(N)c2ncc(C(Cl)(Cl)Cl)nc21 was tested. Which max response, negative = inhibition did it give?
A: The max response, negative = inhibition was -4.91%.

Q: With C[C@H]1CN([C@@H](C)CO)C(=O)CCCn2cc(nn2)CO[C@@H]1CN(C)S(=O)(=O)c1ccc(-c2ccccc2)cc1 as the molecule, how does the max response, negative = inhibition read?
A: Its max response, negative = inhibition is -23.9%.

Q: With COc1ccc(C(=O)CSc2n[nH]c(N)n2)cc1 as the molecule, how does the Potency read?
A: Its Potency is 26.7 µM (active).

Q: How did the max response, negative = inhibition turn out when CCOc1ccc(NC(=O)C(C)N2C(=O)c3ccccc3C2=O)cc1 (centres undefined) was run?
A: The max response, negative = inhibition was -11.1%.

Q: With CC(=O)Nc1cccc(-c2cc(NC=O)c3ncc(-c4ccc(F)c(Cl)c4)n3c2)c1 as the molecule, how does the max response, negative = inhibition read?
A: Its max response, negative = inhibition is -21.6%.

Q: Which max response, negative = inhibition does the source give for CC(=O)Nc1ccc(S(=O)(=O)Oc2ccc(Br)cc2C(=S)N2CCOCC2)cc1 here?
A: The max response, negative = inhibition was -17.8%.

Q: With COc1ccc(S(=O)(=O)N2CCOCC2)c(C)c1C as the molecule, how does the max response, negative = inhibition read?
A: The max response, negative = inhibition was -1.42%.

Q: Which max response, negative = inhibition does the source give for Cc1ccc(Cc2c(-c3ccc(C)cc3)nc3c4ccccc4ccn23)cc1 here?
A: The max response, negative = inhibition was 5.48%.

Q: Which max response, negative = inhibition does the source give for CC(NC(=O)c1ccco1)C(=O)Nc1nc(-c2ccccn2)cs1 (centres undefined) here?
A: The max response, negative = inhibition was -15.6%.

Q: CC(C)Sc1ncnc2c1cnn2-c1ccccc1 was tested. Which max response, negative = inhibition did it give?
A: The max response, negative = inhibition was 2.81%.

Q: Which max response, negative = inhibition does the source give for C=CCC(NC(=O)Cc1ccccc1)C(=O)NCCC (centres undefined) here?
A: Its max response, negative = inhibition is -11.6%.

Q: Which Potency does the source give for O=C(c1ccc[nH]c1=S)N1CCN(S(=O)(=O)c2ccc(Br)cc2Cl)CC1 here?
A: Its Potency is 26.7 µM (active).

Q: For COc1ccc(C(O)c2nc(-c3ccc(OC)nc3)cs2)cc1 (centres undefined), which max response, negative = inhibition is on record?
A: The max response, negative = inhibition was 6.19%.

Source: PubChem BioAssay AID720504 (National Center for Advancing Translational Sciences (NCATS), 2013)
